Assay outcomes from PubChem.
Shown are actives, neighbours in structure and some others; about 1.3% of the full set was active somewhere.
IL-2 act: IL-2 activation; IL-2 activation reporter assay, cell-based qHTS; stimulated with anti-CD3/CD4/CD28 beads; in transgenic mouse T cells; activation, % (series mostly up to about 46 µM); 360,000 tested, 0.065% active; AID 652025; in the data active means activation above about 50%; inconclusive means mostly about 30% to 49%; further: 0% is about no effect
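EGFP and DsRed fluorescence is measured by plate cytometry in unstimulated transgenic mouse T cells exposed to compound for 60 minutes, then stimulated 18 hours at 37 degrees C with anti-CD3/anti-CD4 beads plus anti-CD28.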
TRPML1 agonist: activates the human TRPML1 channel; activation, % (test concentration not listed); 410,000 tested, 0.12% active; TRPML1-expressing cells, Ca2+ dye fluorescence, FDSS; Q9GZU1; in the data active means activation above about 50%; inconclusive means mostly about 30% to 49%; further: 0% is about no effect
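Calcium fluorescence on an FDSS kinetic reader gave the read-out. Tet-induced TRPML1-DL cells were plated overnight, dye-loaded (Ca8 with quencher, 45-90 min, room temperature, dark), then read 110 s after compound addition, and again 110 s after 4uM final 54-4 (EC80).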
PKM2 activator: increases activity of human pyruvate kinase M2; purified PKM2, Kinase-Glo ATP luminescence, activation; response scale: 0% is enzyme alone, no compound; Potency, µM (highest dose often 57.5 µM), for inactives: top-dose activation, hits mostly activators; 260,000 tested, 0.34% active; further: potency means the concentration at half of the fitted maximal effect; on the % scale 0 is the no-effect control and ±100 the full control effect; nearly all actives have a fitted effect of over 55% in size
Target sequence (P14618 whole entry, looked up): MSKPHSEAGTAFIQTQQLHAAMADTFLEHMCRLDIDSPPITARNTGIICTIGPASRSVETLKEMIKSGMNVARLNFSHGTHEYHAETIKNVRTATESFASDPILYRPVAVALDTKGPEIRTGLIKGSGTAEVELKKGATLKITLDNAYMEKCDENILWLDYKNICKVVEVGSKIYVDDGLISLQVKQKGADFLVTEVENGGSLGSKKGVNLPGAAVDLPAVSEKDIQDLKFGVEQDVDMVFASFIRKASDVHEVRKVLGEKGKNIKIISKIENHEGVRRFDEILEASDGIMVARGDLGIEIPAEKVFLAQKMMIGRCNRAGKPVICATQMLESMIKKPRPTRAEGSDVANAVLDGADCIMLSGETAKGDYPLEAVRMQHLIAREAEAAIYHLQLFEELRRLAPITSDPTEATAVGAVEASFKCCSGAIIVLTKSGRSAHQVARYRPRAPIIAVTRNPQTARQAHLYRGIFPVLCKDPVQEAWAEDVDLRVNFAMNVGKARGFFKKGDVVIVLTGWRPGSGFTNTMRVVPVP
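Purified hPK-M2 (>95% pure) converted ADP (0.1 mM final) to ATP with 0.5 mM PEP in 50 mM imidazole pH7.2, KCl, MgCl2, Tween 20, BSA; 1 h at room temperature. ATP detected by Kinase-Glo luminescence.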
PTAP TSG101 blk: blocks PTAP/TSG101 interaction to inhibit HIV-1 budding; Q99816; Fluorescence polarization, FITC-PTAP peptide / Tsg101 binding; Potency, µM (top dose mostly 115 µM), for the others: at the highest dose activity change, negative = inhibition, actives largely listed as inhibitors; 340,000 tested, under 10 active; AID 493005; active means well fitted inhibition curve with a large enough effect in the main read-out, with a control signal flat, not every such curve was filed as active; inconclusive means small, poorly fitted or top-dose-only effect, or effect the other way, or a change in a side signal; inactive means no such curve, though single readings can be large or run the other way; further: potency means the concentration at half of the fitted maximal effect; % of control where 0% means no effect
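Tsg101 binding domain (10 uM final) was mixed with compound and a FITC-labeled PTAP peptide (50 nM final) in HEPES pH 7.5 buffer with NaCl, Tween 20, EDTA and TCEP; fluorescence polarization was read after 20 min at r.t.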
BRCA1 expr up: activators of BRCA1 expression. AID 624202. Potency, µM (titrated, usually from 46.1 µM), for inactives: top-dose activation, actives largely listed as activators. MCF7-BRCA1-FFLuc reporter, luminescence, 48 h; response scale: scaled: vehicle 0%, 10 µM genistein 100%. 380,000 tested, 1.1% active; further: potency means the concentration at half of the fitted maximal effect; nearly all actives have a fitted effect of over 80% in size
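48 h compound treatment of MCF7-BRCA1-FFLuc cells (phenol-red free MEM, 37 °C), then 15 min with luciferase substrate and luminescence imaging.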
TRPML1 inh: blocks the human TRPML1 channel | Q9GZU1 | TRPML1-inducible cells, Ca2+ dye fluorescence, FDSS; stronger effect = lower value; inhibition of EC80 agonist-evoked calcium signal | activity change, negative = inhibition, % (test concentration not listed) | 390,000 tested, 0.02% active | AID 624415; in the data active means activity change below about -50%; inconclusive means between about -30% and that limit;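 further: stimulus is agonist 54-4 at its EC80 concentration; on the % scale 0 is the no-effect control and ±100 the full control effect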
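Calcium fluorescence in TRPML1-DL cells induced overnight with Tet: a 110 s read after compound pin addition, then a 110 s antagonist read after challenge with 54-4 at 4 uM final (EC80).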
HeLa viability: counter-screen for pyruvate kinase M2 activators: HeLa cytotoxicity; AID 1898; HeLa viability, CellTiter-Glo ATP luminescence, 24 h; shares compounds with PKM2 activator; activity change, negative = cytotoxicity, % at 57.5 µM; 230 tested, under 10 active; further: % of control where 0% means no effect
An asterisk follows results filed as active; ? = inconclusive; . = not tested or not shown. Unless noted, the call rests on the fitted dose curve; in most records, active means well fitted curve in the direction sought with a large enough effect; inconclusive means small, poorly fitted or top-dose-only effect, or another doubt; inactive means no such curve, though single readings can be large; an effect the other way counts as inactive or inconclusive.

SMILES	IL-2 act	TRPML1 agonist	PKM2 activator	PTAP TSG101 blk	BRCA1 expr up	TRPML1 inh	others
C[n+]1c2cc(N)ccc2cc2ccc(N)cc21	1	104*	.	?	-72%	?
COc1cc(C(C)=O)ccc1OCc1cc(C(=O)N(C)CCC2CCCCO2)no1 (configuration not stated)	1	0	.	-3%	3.5µM*	-6
O=C(C1CC(c2ccc(F)cc2)=NO1)N1CCC2(CC1)OCCO2 (configuration not stated)	-2	4	-1%	4%	7.9µM*	21
c1cc2c3c(cccc3c1)CC2	.	-1	.	.	-2%	.
CNc1cccc(-c2ccc(N3CCN(C)CC3)nc2)n1	1	0	.	.	?	.
CN(C)c1ccc(/C=C/[N+](=O)[O-])cc1	97*	?	-2%	-1%	45%	-2
Cc1ccc(N2C(=O)NC(=O)/C(=C/c3ccc(-c4ccc(C(=O)O)c(Cl)c4)o3)C2=O)cc1	1	3	25µM*	-6%	-3%	-10
O=c1oc2ccccc2n1CCCOc1ccccc1	-2	1	2%	0%	?	6
CC(=O)Nc1ccc(OC(=O)N2CCN(/[N+]([O-])=N/Oc3ccc([N+](=O)[O-])cc3[N+](=O)[O-])CC2)cc1	.	4	.	.	-45%	-3
CCOC(=O)c1c(-n2c(C)cc(/C=C3\C(=O)NC(=O)N(C)C3=O)c2C)sc2c1CCCC2	-1	1	16µM*	0%	-40%	47
Nc1ccc2c(c1)oc1ccccc12	0	-1	1%	2%	7.1µM*	-8
O=C(c1cc(-c2cccc(Cl)c2)on1)N1CCOCC1	-4	0	-9%	1%	10µM*	7
CN1/C(=C\C=C2C(=O)NC(=O)NC2=O)C(C)(C)c2ccccc21	?	81*	-6%	?	-11%	-10
Nn1c(COc2ccc(Cl)cc2)n[nH]c1=S	2	-1	?	-2%	6%	7
Cc1[nH]cnc1CCN	.	.	3%	.	.	.
O=C(C1CC(c2ccc(Cl)c(Cl)c2)=NO1)N1CCC2(CC1)OCCO2 (configuration not stated)	5	0	-25%	-2%	8.9µM*	1
COCCCNC(=O)c1c(N)n(Cc2ccco2)c2nc3ccccc3nc12	0	2	25µM*	-3%	-29%	-1
CN1CC=C(/C=C/c2ccc(-c3ccccc3)cc2)CC1	-1	.	0%	-1%	8.9µM*	.
Clc1cccc(Cl)c1Cn1nnc(N2CCCC2)n1	-1	3	-4%	-3%	11µM*	5
Cc1ccc(C(C#N)=Cc2ccc3c(c2)OCO3)cc1	-3	0	.	.	?	5
c1ccc2sc(NC3=NCCN3)nc2c1	-3	0	-6%	-1%	?	-13
CCCCCCn1c(O)c(C=Nc2ccccc2N2CCOCC2)c(=O)[nH]c1=S	59*	1	3%	5%	-6%	-3
O=C(c1cc(-c2ccccc2)on1)N1CCC2(CC1)OCCO2	.	.	-18%	.	.	.
C[C@@H]1O[C@@H](O[C@@H]2C=C3CC[C@@H]4[C@@H](CC[C@]5(C)[C@H](c6ccc(=O)oc6)CC[C@@]45O)[C@@]3(C)CC2)[C@H](O)[C@H](O)[C@H]1O	.	0	.	.	-67%	.
[Hg+][c]1ccccc1	.	0	.	.	-44%	.
Nc1c(C(=O)NCC2CCCO2)c2nc3ccccc3nc2n1Cc1ccco1 (configuration not stated)	0	8	18µM*	-6%	-36%	-5	HeLa viability=-17
Nc1c2c(nc3sc4c(c13)CCCC4)CCCC2	-2	-1	1%	-11%	4.5µM*	7
O=C(Nc1ccc(Cl)c(C(F)(F)F)c1)NC1CC2CCCC(C1)N2Cc1ccccc1 (configuration not stated)	-2	2	-2%	-4%	-81%	5
Fc1ccccc1CSc1ncnc2c1ncn2C1CCCO1 (configuration not stated)	0	3	.	-7%	3.5µM*	-5
COc1ccc(NC(=O)CCCn2c(=O)oc3ccccc32)cc1Cl	1	1	-1%	-7%	7.1µM*	23
